Consider 18 molecules from publication PMC12136788.

T1: UNK ZnF1-6 (called full-length) (human, UniProt Q9C0B0 30-357)
T1 sequence: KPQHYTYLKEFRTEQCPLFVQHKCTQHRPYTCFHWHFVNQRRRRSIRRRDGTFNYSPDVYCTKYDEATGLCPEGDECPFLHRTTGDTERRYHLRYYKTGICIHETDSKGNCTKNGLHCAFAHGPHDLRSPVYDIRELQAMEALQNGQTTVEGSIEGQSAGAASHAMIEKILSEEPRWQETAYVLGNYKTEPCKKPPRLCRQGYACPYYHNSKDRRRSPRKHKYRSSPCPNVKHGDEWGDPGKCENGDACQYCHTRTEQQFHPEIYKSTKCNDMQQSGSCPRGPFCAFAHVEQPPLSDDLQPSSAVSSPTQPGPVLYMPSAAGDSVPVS

B1: chr2:1632960:1633155:-|3pUTR|ENSG00000130508|msi1|total|mutant (ssRNA)
RNA: GGGAGUUCUACAGUCCGACGAUCGUCCAUUUUUCCGGUAUCCGAUAUGGCAGAAAAACCAUUUCCACUAUGCAAAGUUCUUUCCGACGUCAGUGAAAAUCAACUCUCAUACCUCAUGGUCUCUCUUUAAUUGACCAAAACCUUCAACAGAGGAUUGAGCAUCA
B2: chr11:119024350:119024909:-|three_prime_utr|ENSG00000137700|control|control|control (ssRNA)
RNA: GGGAGUUCUACAGUCCGACGAUCUCCCACGGUGGCCUUCCCCCUGCACGCUCUGCGGGGAGAAAAGGAGGGGCCUGCCUGGCUAGCCCUGAACCUUUCACUUUCCAUUUCUGCGCCUUUUCUGUCACCCGGGUGGCGCUGGAACAACAGAGGAUUGAGCAUCA
B3: ENSG00000099904:stop:overlap|stop_codon|ENSG00000099904|stop_codon|NA|stop_codon (ssRNA)
RNA: GGGAGUUCUACAGUCCGACGAUCGGGCCAUGUGCCGCCUGCACUUGGCUGCCUCCAGUCUUUUCCCCAGCCUCUCGGGGCCCUAGCAGGAUGACAAGUAGGCGGCUCUGGGGCCCAGGACAGCCCAGCUGGGGACCCAGGAGGCAACAGAGGAUUGAGCAUCA
B4: chr2:216675367:216675485:-|3pUTR|ENSG00000115461|msi1|FALSE|unique (ssRNA)
RNA: GGGAGUUCUACAGUCCGACGAUCGCCAGGCAGAGGCCAGCCCUCCGUGGUGCACACAGCACGCGCCUCAGUCCAUCCCAUUUUAGUCUUUAAACCCUCAGGAAGUCACAGUCUCCGGACACCACACCACAUGAGCCCAACAGGCAACAGAGGAUUGAGCAUCA
B5: chr15:63775065:63775180:-|CDS|ENSG00000103657|unk|FALSE|unique (ssRNA)
RNA: GGGAGUUCUACAGUCCGACGAUCUGGUUCAGCAGAUGUCCAUUCUGUUAGUGAACGCCCCCGGUCAAGCACUGAUGCACUUAUAGAAAUGGGUGUUCGAACUGGUCUAAGUUUAUUAUUUGCGCUUCUAAGACAAAGUUGGAUCAACAGAGGAUUGAGCAUCA
B6: chr14:77132432:77132533:-|3pUTR|ENSG00000177108|unk|total|mutant (ssRNA)
RNA: GGGAGUUCUACAGUCCGACGAUCUGUGAUUGCUGGACCCAGAGGCAAGAUCUGCAGAGAUGCCUGUGAGAUAUUUGCUUUCCCCGAGGGGAGUGUGGGCAUGGGAGGGGUCUGAAAAUCAGGACCCAACCCAGCCACUGAAGACAACAGAGGAUUGAGCAUCA
B7: chr8:22006364:22006465:+|3pUTR|ENSG00000130227|msi1|FALSE|unique (ssRNA)
RNA: GGGAGUUCUACAGUCCGACGAUCUGUUGCUGCUAGUUGUACACAUCUCUAGUUCAGCUCUUGCCCACGGGACACUCAUCAAUUAGGUUUUAUUUUUAUUUCUUUCCUCUACCCCCAGAAACAAGCCUGUUAAUUUUUUUUCCUCAACAGAGGAUUGAGCAUCA
B8: chr6:43186014:43186115:+|CDS|ENSG00000112659|msi1|total|mutant (ssRNA)
RNA: GGGAGUUCUACAGUCCGACGAUCCUGCUUUUCUCCUUGGUGAAGCGCUACCUUUGUGUCACGUCCCUCCUGGAUCAGCUGAACCGCAGUCCAGAGCUGGGAGCUGGAGACCAAAGCUCCCCAUGUGCCACAAGAGAGAAAAGCCAACAGAGGAUUGAGCAUCA
B9: ENSG00000070961:be:win_6151|3pUTR|ENSG00000070961|bound_else_gene|NA|bound_elsewhere_windowed (ssRNA)
RNA: GGGAGUUCUACAGUCCGACGAUCCAAUCACUUUUUCUCUUUUAUCCUCUAACCAAAAAAUUGUUUAAUUUUGCAUCCCAAAUGUUUUUAAUCUUUGUAUAUUUUUUAAAAAUCCUUUUCUCCUCAUCAUUGCCUUUUUUGUGGCAACAGAGGAUUGAGCAUCA
B10: chr13:51761002:51761103:+|3pUTR|ENSG00000139668|unk|FALSE|unique (ssRNA)
RNA: GGGAGUUCUACAGUCCGACGAUCACGGCAAGAUUGUAAUCCUGCUGUAUUCCUCGCCCUCUGUAUUCUAUCCCUUUAAAAACUAGAUAUUUAAACAUUUUAUCCUAAUGUGUUUCAUCAGAACACUUUGCACACUUUCUUACUCAACAGAGGAUUGAGCAUCA
B11: chr2:74214837:74214938:+|3pUTR|ENSG00000065911|msi1_unk|FALSE|overlapping (ssRNA)
RNA: GGGAGUUCUACAGUCCGACGAUCCUGUCCUUUUGAGGCUUAGUCAGUUUAUUGGGAAAAUGUUUAGGAUUAUUCCUUGCUAUUAGUACUCAUUUUAUGUAUGUUACCCUUCAGUAAGUUCUCCCCAUUUUAGUUUUCUAGGACCAACAGAGGAUUGAGCAUCA
B12: ENSG00000147536:stop:overlap|stop_codon|ENSG00000147536|stop_codon|NA|stop_codon (ssRNA)
RNA: GGGAGUUCUACAGUCCGACGAUCUCCGCUACGUCCUCAGCAGCUACUUGCGGUGUCGCCUCAUGAAGUUCCCAAACCAGAUCUAGAUUCUUACGUGUUUCUGAGAGUGAGAGAACGACAAGAAAACAUACUGGUAGAACCAGACAACAGAGGAUUGAGCAUCA
B13: chr3:25596636:25596694:+|3pUTR|ENSG00000077092|msi1_unk|FALSE|overlapping (ssRNA)
RNA: GGGAGUUCUACAGUCCGACGAUCUCCCCAGUACCUUCAGUUCCAGGAUUUAAAAUGCAAGAAAAAACAUUUUUACUGCUGCUUAGUUUUUGGACUGAAAAGAUAUUAAAACUCAAGAAGGACCAAGAAGUUUUCAUAUGUAUCCAACAGAGGAUUGAGCAUCA
B14: chr2:74214837:74214938:+|3pUTR|ENSG00000065911|msi1_unk|total|mutant (ssRNA)
RNA: B11 RNA with U40C, A41C, U64C, A65C, U83C, A84C, U130C, A131C, U138C, A139C
B15: chr8:22006364:22006465:+|3pUTR|ENSG00000130227|msi1|total|mutant (ssRNA)
RNA: B7 RNA with U33C, A34C, U49C, A50C, U83C, A84C
B16: chr6:15520333:15520434:+|3pUTR|ENSG00000008083|unk|FALSE|unique (ssRNA)
RNA: GGGAGUUCUACAGUCCGACGAUCCUUGCUGUAGGAUUCAAGCUGUCUUUGCACUAGCUCUAAAGAAGAUUUUCUUCUGGUUUUAGAGAACUAAUUUUGUUUUAGCAUUAAACUGUUGAACUUUUUUUUGUACUUAGAAAACCUCAACAGAGGAUUGAGCAUCA
B17: ENSG00000137168:stop:overlap|stop_codon|ENSG00000137168|stop_codon|NA|stop_codon (ssRNA)
RNA: GGGAGUUCUACAGUCCGACGAUCCAAACUCCCAGGACCGCCCUGUGGACGACGUGAAGAUCAUUAAGGCAUACCCUUCUGGGUAGACUUGCUACCCUCUUGAGCAGCUCUUCUGAGAUGGCCCCAGUGAACCAGCUUCUAGAUCAACAGAGGAUUGAGCAUCA
B18: chr7:7234405:7234460:+|CDS|ENSG00000106392|msi1_unk|FALSE|overlapping (ssRNA)
RNA: GGGAGUUCUACAGUCCGACGAUCAAUUUUUUAACCUUCCUCUGUGGAUCAGCAAUAGGAUUUCUUUUAUGUUCUCAGCUAUUUAGUAUUUUGUUGGGAGAAAAGGUUGACACCCAGCCUAAUGUUCUUCAUAAUGAUCCUCAUCAACAGAGGAUUGAGCAUCA

Numbering of substitutions follows the chain as printed. Whole data set: some 5,800 sequences, median “enrichment r” near 0.68, cut for the highest 2% near 11. The list comes from a sample in which the highest values are over-represented; it also holds similar and randomly drawn sequences.

The experiment has as its target T1, UNK ZnF1-6 (called full-length). In words: nsRBNS (natural sequence RNA bind-n-seq); RBNS binding buffer (assumed for nsRBNS): 25 mM Tris pH 7.5, 150 mM KCl, 3 mM MgCl2, 0.01% Triton X-100, 500 ug/ml BSA, 20 U/ml SUPERase-In, 4 C; UNK is unkempt and MSI1 is Musashi-1; names of the RNAs are library labels; protein concentration not given here; high values mean tight binding.
Regarding B1, the binding signal came to 0.41 enrichment R. With B2 the figure was 0.719 enrichment R. The molecule B3 returned a binding signal of 1.2 enrichment R. In the case of B4 it was 2.44 enrichment R; in that of B5, 0.696 enrichment R; in that of B6, 0.528 enrichment R. On to B7, for which the binding signal worked out at 41.4 enrichment R.

Take B8: the binding signal amounted to 0.544 enrichment R.

With B9, the binding signal turned out to be 4.78 enrichment R. Molecule B10 displayed a binding signal of 28.5 enrichment R. In the case of B11 it was 12.4 enrichment R; in that of B12, 33.9 enrichment R. With B13 the figure was 0.303 enrichment R; with B14, 0.338 enrichment R. With B15 the figure was 2.95 enrichment R. As for B16, the binding signal turned out to be 3.46 enrichment R. With B17 the figure was 0.7 enrichment R; with B18, 2.12 enrichment R.
